INS-1E GSIS act – primary screen for activators of insulin secretion dependent on glucose, INS-1E cells, GLuc reporter luminescence; INS-1E GLuc reporter insulin secretion, 2-3 h; activation, % at 16.6 µM; 370,000 compounds, 0.61% hits; AID 743287;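 active = lowest replicate activation of at least 40%, so every replicate reaches that level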
ERAP1 inh – inhibitors of human ERAP1 aminopeptidase | Q9NZ08 | recombinant ERAP1, Leu-AMC fluorescence, 60 min | inhibition, % at 10.7 µM | 340,000 compounds, 0.15% hits | AID 652197;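 active = mean replicate inhibition of at least 30%, or all replicates individually reaching that 30% level; inactive = mean below 30% and not every replicate reaching it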
PGC1a acetyl inh – lowers PGC1a acetylation signal in U2OS cells. 350,000 compounds, 0.17% hits. AlphaScreen anti-acetyl-lysine; with virally co-expressed GCN5 acetyltransferase. inhibition, % at 15.6 µM;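 active = every replicate shows inhibition of at least 40%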
DENV2 CPE – inhibitors of DENV2 cytopathic effect | DENV2-infected cells, cytopathic effect rescue, plate reader | CPE inhibition, % at 9.99 µM | 350,000 compounds, 1.7% hits; in the data active = CPE inhibition above about 20%, passing the limit was not always enough; tested in BHK-21 cells
CaV13 ICDI inh – Primary screen for inhibitors of IQ motif and Ca2+-dependent inactivation inhibitor domain binding in CACNA1D, Förster resonance energy transfer in living cells, …; inhibition, % at 12.3 µM; 340,000 compounds, 0.098% hits; HEK cells, CFP/YFP FRET ICDI-IQ, plate reader, 10 min; percent FRET-ratio fall versus neutral wells;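 active = mean replicate inhibition of at least 30% and at least 1% of replicates passing that level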
rRNA inh HTS – inhibitors of bacterial rRNA selective over humanized ribosomes. E. coli WT GFP vs humanized-ribosome RFP mutants, fluorescence, 24 h; stronger effect = lower value; DMSO median 0, no signal -100. 350,000 compounds, 1.6% hits. AID 720706. GFP signal change (wild-type ribosome), % (no concentration beside the values);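 active = significant combined selectivity score with lowered wild-type GFP, culture density cut under 30%, mutant RFP and density less affected; inactive = any of these conditions unmet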
Each line names hits and unclear results; the compound was inactive in the other large screens; ! = not confirmed by another sample. Sampled rows, rich in hits. Any-hit rate of the full collection: about 3.2%.

COc1ccc(COCC23N=C4SCc5ccccc5C(=O)N4[C@H](c4ccccc4O2)[C@H]3CO[Si](C)(C)C(C)(C)C)cc1	DENV2 CPE 27.9 (no result: INS-1E GSIS act, CaV13 ICDI inh, rRNA inh HTS)
OC[C@@H]1[C@@H](c2ccccc2)C2(CN(Cc3nccs3)C2)N1Cc1cccnc1	DENV2 CPE 84.4 (no result: CaV13 ICDI inh)
Cc1cccc(OCCn2c(=O)n(C)c3ccccc32)c1	DENV2 CPE 69
Cc1ccccc1/C=N/Nc1nc2ccccc2[nH]1	none
CC(=O)N(c1ccccc1C)C1CCCC1	none
O=C(C[C@@H]1CC[C@H]2[C@@H](COC[C@@H](O)CN2C(=O)c2ccccc2)O1)Nc1ccc(-c2ccccc2)cc1	DENV2 CPE 48.3 (no result: CaV13 ICDI inh)
COc1ccc(/C=C2\SC(=S)N(C(C(=O)O)c3ccccc3)C2=O)c(OC)c1 (stereo not drawn)	none
COc1ccc(C#Cc2cnc3c(c2)C(=O)N([C@@H](C)CO)C[C@H](C)[C@H](CN(C)C(C)=O)O3)cc1	DENV2 CPE 26 (no result: CaV13 ICDI inh)
C[C@H](CO)N1C[C@H](C)[C@H](CN(C)C)Oc2ccc(NC(=O)Nc3cccc4ccccc34)cc2CC1=O	DENV2 CPE 35.3 (no result: CaV13 ICDI inh)
C[C@H]1CN([C@@H](C)CO)C(=O)c2cc(NC(=O)CCCN(C)C)ccc2O[C@H]1CN(C)C(=O)Nc1cccc2ccccc12	none (no result: CaV13 ICDI inh)
COc1ccc(S(=O)(=O)Nc2cccc3c2O[C@@H](CN(C)Cc2ccc(C(=O)Nc4ccccc4N)cc2)[C@@H](C)CN([C@@H](C)CO)C3=O)cc1	none (no result: CaV13 ICDI inh)
Cc1ccccc1-c1cnc2c(c1)C(=O)N([C@H](C)CO)C[C@H](C)[C@H](CN(C)Cc1cncnc1)O2	none (no result: CaV13 ICDI inh)
C[C@@H]1CCCCO[C@@H](CN(C)C(=O)c2ccncc2)[C@@H](C)CN([C@H](C)CO)C(=O)c2cc(NC(=O)CCCCCC(=O)Nc3ccccc3N)ccc2O1	PGC1a acetyl inh 99 (no result: CaV13 ICDI inh)
N#C/C(=C/c1ccc(Sc2nc3ccccc3[nH]2)o1)c1cccc(Br)c1	none (no result: INS-1E GSIS act, ERAP1 inh, DENV2 CPE, rRNA inh HTS)
C[C@H](CO)N1C[C@H](C)[C@H](CN(C)C(=O)C2CCOCC2)Oc2ncc(C#CCc3ccccc3)cc2C1=O	none (no result: CaV13 ICDI inh)
C[C@H](CO)N1C[C@H](C)[C@@H](CN(C)Cc2ccc(Cl)c(Cl)c2)OCCCC[C@H](C)Oc2ccc(NS(=O)(=O)c3ccc(F)cc3)cc2C1=O	none (no result: CaV13 ICDI inh)
O=C(C[C@@H]1CC[C@@H]2[C@H](COC[C@H](O)CN2Cc2cc(F)cc(F)c2)O1)NCc1cccc(F)c1	DENV2 CPE 21.8 (no result: CaV13 ICDI inh)
CC(=O)N(C)C[C@@H]1Oc2ccc(N(C)C)cc2CC(=O)N(C)C[C@@H]1C	none (no result: ERAP1 inh, PGC1a acetyl inh, DENV2 CPE, CaV13 ICDI inh)
CC(C)NC(=O)Nc1cccc2c1O[C@H](CN(C)S(=O)(=O)c1ccccc1)[C@H](C)CN([C@H](C)CO)C2=O	none (no result: CaV13 ICDI inh)
C[C@H](CO)N1C[C@H](C)[C@H](CN(C)C(=O)CN(C)C)Oc2cc(C#Cc3ccccc3)ccc2S1(=O)=O	none (no result: CaV13 ICDI inh)
C[C@H]1CN([C@@H](C)CO)S(=O)(=O)c2ccc(C#Cc3ccncc3)cc2O[C@H]1CN(C)C(=O)C1CCC1	none (no result: CaV13 ICDI inh)
COc1ccc(/C=C/C(=O)O)cc1S(=O)(=O)NCc1ccco1	none
COc1ccccc1CN1[C@@H](CC(C)=O)c2cc(C(F)(F)F)ccc2S1(=O)=O	DENV2 CPE 71 (no result: ERAP1 inh)
OC[C@H]1[C@@H](c2ccc(-c3ccc(F)cc3)cc2)[C@@H]2CN(Cc3ccccn3)CCCCN12	DENV2 CPE 29.1 (no result: CaV13 ICDI inh)
COc1ccc(Cn2c(-c3ccc(OC)cc3)nc3ccccc32)cc1	none
CCOC(=O)c1c(NC(=O)Cc2cccs2)sc(C(=O)NC2CCCC2)c1C	none (no result: INS-1E GSIS act, ERAP1 inh, DENV2 CPE, rRNA inh HTS)
CNCC(C)COc1ccccc1OCc1ccccc1 (stereo not drawn)	DENV2 CPE 64.2 (no result: PGC1a acetyl inh)
Cc1noc(C)c1S(=O)(=O)N(C)C[C@H]1Oc2c(NS(=O)(=O)c3ccc(F)cc3)cccc2C(=O)N([C@@H](C)CO)C[C@H]1C	none (no result: ERAP1 inh, DENV2 CPE, CaV13 ICDI inh)
CCCc1nc(N)sc1C(=O)OCC	INS-1E GSIS act 112 (no result: ERAP1 inh, DENV2 CPE, rRNA inh HTS)
C=CCOC(=O)C(=O)/C=C/c1ccc2c(c1)Cc1ccccc1-2	DENV2 CPE 37! (no result: INS-1E GSIS act)
O=C(NNC(=O)c1cnccn1)c1ccc(Cl)cc1	rRNA inh HTS -39 (no result: PGC1a acetyl inh)
NC(=S)N/N=C\c1ccccc1OCc1ccccc1	rRNA inh HTS -26.3 (no result: CaV13 ICDI inh)
C[C@H](CO)N1C[C@H](C)[C@@H](CN(C)C(=O)c2ccccn2)Oc2ncc(C#Cc3ccccn3)cc2C1=O	none (no result: CaV13 ICDI inh)
COc1cccc(-n2c(Cc3cc(=O)[nH]c(=O)[nH]3)nnc2SCC(=O)N2CCCC2)c1	none (no result: INS-1E GSIS act, ERAP1 inh, PGC1a acetyl inh, DENV2 CPE, rRNA inh HTS)

Screening data from PubChem.
